# In PubChem BioAssay (NCI):
# The panel holds about 83,000 compounds, 20% with a hit somewhere; the sample as a whole holds those more often.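 Growth was measured after 48 h exposure to one concentration of compound in 96-well plates. Values under 10 count as active.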 A number with no mark means an inactive call. The source made the active and inactive calls.
# Columns and labels:
# Assay in all cases: NCI-60 one-dose screen, 48 h (100 = growth as untreated, 0 = no growth, -100 = all killed)
# Details in all cases: 10 µM unless noted
# [1] = tested on: NCI-H23 lung
# [2] = tested on: NCI-H226 lung
# [3] = tested on: NCI-H322M lung
# [4] = tested on: HOP-62 NSCLC
# [5] = tested on: NCI-H460 lung
# [6] = tested on: HOP-92 NSCLC
# [7] = tested on: NCI-H522 lung
# [8] = tested on: A549/ATCC NSCLC
# [9] = tested on: COLO 205 colon
# [10] = tested on: 786-0 renal
SMILES,growth [1],growth [2],growth [3],growth [4],growth [5],growth [6],growth [7],growth [8],growth [9],growth [10]
CCOC(=O)c1cc(C(=O)c2cc(OC)c(OC)c(OC)c2)n2c1ccc1ccccc12,50.2%,64.7%,43.1%,21.6%,14.9%,39.1%,2.76% (active),34.4%,-6.61% (active),
CC1(C)C(=O)/C(=C\c2ccc(C(F)(F)F)cc2)C[C@]2(C)[C@H]3CC[C@@H]4[C@H]5[C@H](C(=O)/C=C/c6ccc(C(F)(F)F)cc6)CC[C@]5(CO)CC[C@@]4(C)[C@]3(C)CC[C@@H]12,100%,91.4%,101%,101%,99.4%,93.7%,97.9%,90.6%,115%,107%
CCCCCCCCCCCC(=O)NCCC[N+](C)(C)CC(=O)[O-],93.2%,93.8%,96.6%,97.3%,104%,79.1%,80%,105%,88.7%,93.5%
FC(F)(F)c1ccccc1-c1cn2c(ccc3ccccc32)n1,85.3%,77.5%,96.1%,60.4%,85.3%,79.9%,49%,80%,102%,94.9%
O=[N+]([O-])c1cccc(-c2nc3sccn3c2-c2ccnc(NCCCNS(=O)(=O)c3ccc(Cl)cc3)n2)c1,42.8%,44.2%,78.5%,84%,57.4%,67.2%,28.4%,43.1%,49.2%,78.7%
CCOC(=O)CN1/C(=N/c2sc3c(c2C(=O)OCC)CCN(C(=O)OCC)C3)SC(=O)/C1=C\C(=O)OC,95.8%,92.2%,98.4%,92.4%,99.9%,74.5%,76.4%,90.4%,101%,
COc1cc(C2C3=C(COC3=O)Nc3cc4c(cc32)OCO4)cc2c1OCO2 (stereo unspecified),40.3%,19.2%,48.5%,36%,2.94% (active),40.6%,5.26% (active),11.9%,-51.5% (active),19.9%
O=[N+]([O-])c1cc(Cl)c2[nH]c3c(Cl)cc([N+](=O)[O-])cc3c2c1,9.08% (active),-0.747% (active),-0.868% (active),15.3%,-15.8% (active),-14.3% (active),-44% (active),-42% (active),-73.6% (active),8.87% (active)
C=C[C@@H]1C[C@H](O)Cc2cc(F)ccc2N1,97.4%,87%,112%,88%,98%,56.2%,92.9%,98%,107%,100%
O=S(=O)(NCCNc1nccc(-c2c(-c3ccc(O)cc3)nc3sccn23)n1)c1cccc2ccccc12,98.1%,102%,98.1%,106%,106%,94.9%,91.5%,98.2%,109%,96.6%
O=C(Nc1cccc(-n2cc(-c3ccncc3)c(-c3ccc(Cl)c(O)c3)n2)c1)Nc1ccc(Cl)c(C(F)(F)F)c1,-25.8% (active),3.43% (active),24.7%,-17% (active),-43.7% (active),-30.7% (active),-30% (active),-21.3% (active),-60.2% (active),4.7% (active)
N/C(=N\C(N)=N\c1nc2ccccc2s1)c1cccc(Br)c1,77%,71.6%,81%,-0.459% (active),76.4%,96.7%,80%,-40.6% (active),115%,98.4%
COc1ccc(/C=C\c2cc(OC)c(OC)c(OC)c2)cc1OC(=O)c1cccc(Cn2cc(CCOC(=O)c3cccc(Cn4nnc5c4C(=O)c4ccccc4C5=O)c3)nn2)c1,33.1%,58.4%,50.5%,14.9%,5.39% (active),52.6%,6.06% (active),17.3%,-25.2% (active),
O=C([O][Sn]([O]C(=O)c1ccccn1)([c]1ccccc1)[c]1ccccc1)c1ccccn1,55.2%,65.5%,123%,98.9%,107%,74.5%,-68.7% (active),103%,77.4%,96.2%
C=C[C@@H]1C[C@@H]2Cc3cc(Cl)ccc3N1O2,101%,88.9%,130%,94.8%,97.5%,67%,92.7%,100%,94.3%,102%
S=c1[nH]nc(-c2cc3ccc2CCc2ccc(cc2)CC3)n1C1CC1,97.8%,108%,105%,104%,103%,96.1%,89.6%,108%,113%,
Brc1cccc(-c2cc(-c3ccc4c(c3)OCCCO4)[nH]n2)c1,66.2% [25 µM],72% [25 µM],68% [25 µM],53% [25 µM],16% [25 µM],56.8% [25 µM],2.15% [25 µM] (active),44.4% [25 µM],36.3% [25 µM],85.2% [25 µM]
O=c1[nH]c2ccc(Br)cc2c2c1C(c1ccc(Cl)cc1)c1c(ncn3nc(-c4ccco4)nc13)O2 (stereo unspecified),76.1%,65.5%,75.3%,50%,85.1%,37.7%,69.4%,74.8%,91%,
COc1ccc2cc(-c3ccc(-c4ccc(C(=N)N)cc4)s3)ccc2c1,107%,102%,97.7%,93.3%,100%,87.2%,102%,104%,72.5%,99.5%
CCCCOc1ccc(/C=C2/SC(N3CCCC3)=NC2=O)cc1,98.8%,85.5%,98.8%,99.3%,99%,86.8%,82.4%,94.7%,104%,

SMILES,growth [1],growth [2],growth [3],growth [4],growth [5],growth [6],growth [7],growth [8],growth [9],growth [10]
C=C1C(=O)O[C@H]2[C@H]1CC/C(Cn1cc(CNC(=O)Cc3cn(C(=O)c4ccc(Cl)cc4)c4ccc(OC)cc34)nn1)=C\CC[C@@]1(C)O[C@@H]21,19.7%,70.9%,88.3%,78.6%,88.5%,-65.8% (active),-50.7% (active),68.4%,-74% (active),-82.7% (active)
CC(=O)Oc1csc(N(C(C)=O)c2cc(C(=O)O)cc(C(=O)O)c2)n1,93.1%,101%,99.8%,99%,102%,47.3%,93.1%,97.1%,99.7%,
c1ccc(-c2cn(-c3ccccc3)c(-c3ccccc3)n2)cc1,77.6%,93.4%,104%,82%,89.5%,69.4%,73.9%,48%,95.2%,71.5%
CC(=O)Oc1csc(N(C(C)=O)c2cccc(C(F)(F)F)c2)n1,94.7%,93.3%,99%,94.4%,102%,45.7%,83.1%,92.3%,107%,
O=C(NCCNc1nccc(-n2ccc3cccnc32)n1)c1ccc(C(F)(F)F)cc1,105%,97.7%,107%,99.2%,102%,112%,100%,102%,112%,103%
CC(C)C(C(=O)NCCN1CCOCC1)N1C(=O)/C(=C/c2ccc(Br)cc2)SC1=S (stereo unspecified),98.4%,107%,100%,104%,101%,104%,95.9%,102%,111%,
CCC1=CCC[C@@]2(C)CCC[C@@]3(C)CCCC(C)(C)[C@]1([O-])[O+]32,99.7%,102%,116%,104%,109%,87.8%,93.9%,103%,112%,97.9%
Nc1ccc(C(=O)CSc2nc3ccccc3[nH]2)cc1,98.4%,108%,108%,111%,106%,116%,101%,,120%,93.5%
COc1ccc(/C=C/c2c(C(C)=O)c(C)nc3ccccc23)cc1,60.9%,92.6%,99.3%,79.2%,100%,79.3%,61.2%,,106%,94.9%
CCCCC(CC)OC(=O)C(Br)CC (stereo unspecified),92.7%,108%,101%,111%,109%,95.8%,103%,,111%,98.4%
Cc1ccc(S(=O)(=O)n2cc(C(=O)C(=O)N3CCOCC3)c3ccccc32)cc1,79.4%,82.4%,99.2%,84.7%,113%,26.6%,75.2%,,112%,92.4%
Cc1ccc2nc(-c3cc4c([nH]c5ccccc54)c(-c4ccc(F)c(F)c4)n3)[nH]c2c1,84.1%,97.7%,103%,79.8%,83%,99%,65.7%,,88%,99.6%
COc1ccc(-c2nc3sccn3c2/C=C/C(=O)c2cc(F)cc(F)c2)cc1,76.3%,80.5%,123%,85.8%,88.4%,18.6%,48.6%,,68.3%,89.1%
O=C(CSC1CCc2ccccc21)N/N=C/c1ccccc1O (stereo unspecified),55.5%,67.7%,22.6%,47.5%,30.9%,77.4%,7.47% (active),,45.7%,66.6%
CCCCCCCCCCCCCCCCCCNC(=O)[C@H]1CSC(c2cccs2)N1 (stereo partly specified),18.9%,-77.5% (active),0.224% (active),-90.3% (active),-78.4% (active),46.3%,38.6%,,80.6%,3.69% (active)
COc1ccc2c(c1)OC1=C(C(=O)OC1)C2c1cc(OC)c2c(c1)OCO2 (stereo unspecified),46.2%,21.3%,49%,29.6%,4.22% (active),55%,4.87% (active),,-38.1% (active),20.5%
N[C@@H]1CCN(C(=O)c2cc3cc(Cl)c(F)c(F)c3[nH]2)C1,92.8%,75%,87.1%,84.4%,99.8%,74.1%,80.1%,,110%,86.6%
OB(O)c1cccc(-c2nc3ccc4[nH]ncc4c3c3c2CCCC3)c1F,59%,37.9%,48.1%,29.3%,22.2%,27.1%,26.9%,,,34.8%
COC1=C(OC)C(=O)C(CCCCCCCCCC[P+](c2ccccc2)(c2ccccc2)c2ccccc2)=C(C)C1=O,-8.24% (active),-19.5% (active),-17.9% (active),-19.5% (active),-52.1% (active),-47.3% (active),2.62% (active),,-93.3% (active),-57.8% (active)
COc1cc2c(c(OC)c1OC)-c1ccc(N)c(=O)cc1[C@@H](NC(C)=O)CC2,4.57% (active),40.1%,27.4%,46.1%,-2.43% (active),31%,-34.2% (active),,,19.7%
